# Assay results reported in PubChem BioAssay (NCI).
# “And” between values parts separate entries of the source, which are not always exact repeats. Equal entries are not always repeated. Compounds without any hit were thinned out: in the full panel of roughly 83,000, 20% have a hit.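 Values shown are percent growth following 48 h exposure of cells in 96-well plates to a single concentration of compound; below 10 was considered active.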 The source made the active and inactive calls.
# Key:
# Assay in all cases: NCI-60 one-dose screen, 48 h (100 = growth as untreated, 0 = no growth, -100 = all killed)
# EKVX NSCLC = test system: EKVX NSCLC
# SN12C renal = test system: SN12C renal
# UO-31 renal = test system: UO-31 renal
# TK-10 renal = test system: TK-10 renal
# ACHN renal = test system: ACHN renal
# CAKI-1 renal = test system: CAKI-1 renal
# A498 renal = test system: A498 renal
# MOLT-4 leukemia = details: 10 µM unless noted
# RPMI-8226 leukemia = test system: RPMI-8226 leukemia
# CCRF-CEM leukemia = details: 10 µM
smiles,measurement,setting,value
O=[N+]([O-])c1cc(S(=O)(=O)Nc2ccccc2)ccc1Cl,growth,EKVX NSCLC; 10 µM,86.1% (inactive)
same,growth,SN12C renal; 10 µM,95.7% (inactive)
same,growth,UO-31 renal; 10 µM,76.7% (inactive)
same,growth,TK-10 renal; 10 µM,99.1% (inactive)
same,growth,ACHN renal; 10 µM,94.2% (inactive)
same,growth,CAKI-1 renal; 10 µM,77.3% (inactive)
same,growth,A498 renal; 10 µM,96.8% (inactive)
same,growth,MOLT-4 leukemia,89% (inactive)
same,growth,RPMI-8226 leukemia; 10 µM,88.4% (inactive)
CC(=O)O[C@H]1C(=O)[C@@]2(C)[C@H]([C@H](OC(=O)c3ccccc3)[C@]3(O)C[C@H](OC(=O)[C@H](O)[C@@H](NC(=O)c4ccccc4)c4ccccc4)C(C)=C1C3(C)C)[C@]1(OC(C)=O)CO[C@@H]1C[C@@H]2O,growth,EKVX NSCLC; 0.01 µM,60.7% (inactive)
same,growth,EKVX NSCLC; 2.5 µM,35% (inactive)
same,growth,EKVX NSCLC; 5 µM,40.5% (inactive)
same,growth,EKVX NSCLC; 10 µM,47.1% (inactive) and 41.5% (inactive)
same,growth,SN12C renal; 0.01 µM,46.3% (inactive)
same,growth,SN12C renal; 2.5 µM,25.5% (inactive)
same,growth,SN12C renal; 5 µM,32% (inactive)
same,growth,SN12C renal; 10 µM,55.6% (inactive) and 33.2% (inactive)
same,growth,UO-31 renal; 0.01 µM,103% (inactive)
same,growth,UO-31 renal; 2.5 µM,42.6% (inactive)
same,growth,UO-31 renal; 5 µM,42.7% (inactive)
same,growth,UO-31 renal; 10 µM,9.24% (active) and 39.3% (inactive)
same,growth,TK-10 renal; 0.01 µM,87.7% (inactive)
same,growth,TK-10 renal; 2.5 µM,44.7% (inactive)
same,growth,TK-10 renal; 5 µM,46.1% (inactive)
same,growth,TK-10 renal; 10 µM,18.4% (inactive) and 43.6% (inactive)
same,growth,ACHN renal; 0.01 µM,95.3% (inactive)
same,growth,ACHN renal; 2.5 µM,42.4% (inactive)
same,growth,ACHN renal; 5 µM,44.8% (inactive)
same,growth,ACHN renal; 10 µM,25.4% (inactive) and 43.1% (inactive)
same,growth,CAKI-1 renal; 0.01 µM,93.4% (inactive)
same,growth,CAKI-1 renal; 2.5 µM,22.2% (inactive)
same,growth,CAKI-1 renal; 5 µM,23.1% (inactive)
same,growth,CAKI-1 renal; 10 µM,25.1% (inactive) and 23.4% (inactive)
same,growth,A498 renal; 0.01 µM,61.7% (inactive)
same,growth,A498 renal; 2.5 µM,74.4% (inactive)
same,growth,A498 renal; 5 µM,96.2% (inactive)
same,growth,A498 renal; 10 µM,93.6% (inactive) and 52.1% (inactive)
same,growth,RPMI-8226 leukemia; 0.01 µM,-10.5% (active)
same,growth,RPMI-8226 leukemia; 2.5 µM,11.4% (inactive)
same,growth,RPMI-8226 leukemia; 5 µM,1.39% (active)
same,growth,RPMI-8226 leukemia; 10 µM,-42.3% (active) and 8.81% (active)
Cc1cc(N=C2C=CC(=[N+](C)C)C=C2)c(N)cc1N,growth,EKVX NSCLC; 10 µM,85.4% (inactive)
same,growth,SN12C renal; 10 µM,88.7% (inactive)
same,growth,UO-31 renal; 10 µM,71.5% (inactive)
same,growth,TK-10 renal; 10 µM,106% (inactive)
same,growth,ACHN renal; 10 µM,91% (inactive)
same,growth,CAKI-1 renal; 10 µM,92.8% (inactive)
same,growth,A498 renal; 10 µM,75.7% (inactive)
same,growth,RPMI-8226 leukemia; 10 µM,65.7% (inactive)
O=Nc1ccc(Nc2ccccc2)cc1,growth,EKVX NSCLC; 10 µM,89.2% (inactive)
same,growth,SN12C renal; 10 µM,95.6% (inactive)
same,growth,UO-31 renal; 10 µM,53.9% (inactive)
same,growth,TK-10 renal; 10 µM,116% (inactive)
same,growth,ACHN renal; 10 µM,41.5% (inactive)
same,growth,CAKI-1 renal; 10 µM,66.1% (inactive)
same,growth,A498 renal; 10 µM,87.2% (inactive)
same,growth,RPMI-8226 leukemia; 10 µM,27.1% (inactive)
COc1ccc(C(C#N)=C2C=CC(=NO)C=C2)cc1,growth,EKVX NSCLC; 10 µM,125% (inactive)
same,growth,SN12C renal; 10 µM,95.8% (inactive)
same,growth,UO-31 renal; 10 µM,67% (inactive)
same,growth,TK-10 renal; 10 µM,12.9% (inactive)
same,growth,ACHN renal; 10 µM,78.5% (inactive)
same,growth,CAKI-1 renal; 10 µM,93.6% (inactive)
same,growth,A498 renal; 10 µM,114% (inactive)
same,growth,RPMI-8226 leukemia; 10 µM,22% (inactive)
CCOC(=O)[C@]1(Br)CC[C@@]1(Br)C(=O)OCC,growth,EKVX NSCLC; 10 µM,99.5% (inactive)
same,growth,SN12C renal; 10 µM,98.1% (inactive)
same,growth,UO-31 renal; 10 µM,61.5% (inactive)
same,growth,TK-10 renal; 10 µM,95.9% (inactive)
same,growth,ACHN renal; 10 µM,78.9% (inactive)
same,growth,CAKI-1 renal; 10 µM,90.3% (inactive)
same,growth,A498 renal; 10 µM,115% (inactive)
same,growth,CCRF-CEM leukemia,99.8% (inactive)
same,growth,RPMI-8226 leukemia; 10 µM,96.8% (inactive)
CC[C@@]1(OC(=O)CN(C)C)C(=O)OCc2c1cc1n(c2=O)Cc2cc3c(N)cccc3nc2-1,growth,EKVX NSCLC; 10 µM,18.2% (inactive)
same,growth,SN12C renal; 10 µM,7.95% (active)
same,growth,UO-31 renal; 10 µM,-50.8% (active)
same,growth,TK-10 renal; 10 µM,20.1% (inactive)
same,growth,ACHN renal; 10 µM,-49% (active)
same,growth,CAKI-1 renal; 10 µM,-20.1% (active)
same,growth,A498 renal; 10 µM,-56.6% (active)
same,growth,RPMI-8226 leukemia; 10 µM,2.58% (active)
Cn1ncc2cc3c(Nc4ccc(Cl)cc4)cccc3nc21,growth,EKVX NSCLC; 10 µM,76.7% (inactive)
same,growth,SN12C renal; 10 µM,93.7% (inactive)
same,growth,UO-31 renal; 10 µM,62.5% (inactive)
same,growth,TK-10 renal; 10 µM,92.9% (inactive)
same,growth,ACHN renal; 10 µM,90.5% (inactive)
same,growth,CAKI-1 renal; 10 µM,88.6% (inactive)
same,growth,A498 renal; 10 µM,75.4% (inactive)
same,growth,CCRF-CEM leukemia,95.5% (inactive)
same,growth,RPMI-8226 leukemia; 10 µM,79% (inactive)
